About 79,000 compounds went through this panel and 15% of them were active in at least one assay; those are over-represented in the sample as a whole. Cut-off read from the data, not from the text of the source: active = growth inhibition above about 70%; inactive = the rest.
Experiments:
[1] = NCI Yeast Anticancer Drug Screen. Data for the rad50 strain (AID 155);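 note: 0% = growth of vehicle-only cultures of the same strain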; settings: S. cerevisiae rad50 strain growth inhibition; at 50.0 µM; hits give high values
Method in brief: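 A DNA repair-deficient yeast mutant serves as the test organism; compound-induced growth inhibition is calculated against vehicle-treated cells.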

[2] = NCI Yeast Anticancer Drug Screen. Data for the mec2-1 strain (AID 157); settings: S. cerevisiae mec2-1 strain, at 50.0 µM, hits give high values
Method in brief: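 Cells of the genetically defined mec2-1 yeast strain are incubated with test compound. Inhibition of growth is calculated against vehicle-treated controls.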

[3] = NCI Yeast Anticancer Drug Screen. Data for the sgs1 mgt1 strain (AID 161);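 note: 0% = growth of cultures given vehicle only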; settings: S. cerevisiae sgs1 mgt1 strain, at 50.0 µM, hits give high values
Method in brief: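 Read-out: growth inhibition vs vehicle controls. Cells: mutant yeast strain deficient in DNA damage repair.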

[4] = NCI Yeast Anticancer Drug Screen. Data for the cln2 rad14 strain (AID 165);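 note: 0% = growth equal to vehicle treated cultures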; settings: S. cerevisiae cln2 rad14 strain, at 50.0 µM, hits give high values
Method in brief: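 The screen exposed genetically defined yeast (cln2 rad14) to test compounds and scored growth inhibition relative to vehicle-treated controls.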

[5] = NCI Yeast Anticancer Drug Screen. Data for the bub3 strain (AID 167); settings: S. cerevisiae bub3 mutant strain, at 50.0 µM, hits give high values
Method in brief: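 Inhibition values come from growth of compound-treated mutant yeast normalised to vehicle-treated controls.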

[6] = NCI Yeast Anticancer Drug Screen. Data for the mlh1 rad18 strain (AID 175); settings: S. cerevisiae mlh1 rad18 strain growth inhibition; at 50.0 µM; hits give high values
Method in brief: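 Compound-treated yeast growth, normalised to vehicle controls. Strain bears defined DNA repair mutations.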

Measured: growth inhibition

O/N=C/c1nc2ccccc2s1
inactive: [1] 10.2% | [2] 22.8% | [3] -3.65% | [4] -55.6% | [5] -17.6% | [6] 23.8%

N#CC(CC(=O)NN)C(=O)NN (stereo not given)
inactive: [1] -20.4% | [2] -8.9% | [3] -21% | [4] -12.4% | [5] -38.7% | [6] -22.5%

CCCCCCCCCCCCCCCCCCN=C(N)N
inactive: [1] -1.55% | [2] -10.8% | [3] 12.8% | [4] 22.4% | [5] -2.25% | [6] 10.8%

O=C(CCCC(=O)Nc1cccc([N+](=O)[O-])c1)CC(=O)c1ccc([N+](=O)[O-])cc1
inactive: [1] -2.7% | [2] -1.25% | [3] -8.2% | [4] -4.15% | [5] -14.6% | [6] 8%

COc1ccc(-n2cnc3[nH]ncc3c2=O)cc1
inactive: [1] 1.7% | [2] 0.75% | [3] 0.05% | [4] -0.85% | [5] 12.3% | [6] -2.95%

Nc1nnnn1NC(=O)NCCCl
inactive: [1] -43.7% | [2] -38.7% | [3] -35.9% | [4] -18.4% | [5] -27.4% | [6] -26.5%

COc1ccc(/C(=N\N=C(N)N)C(c2ccc(OC)cc2)C2OC(=O)c3ccccc32)cc1 (stereo not given)
inactive: [1] -12.2% | [2] -4.85% | [3] -4.65% | [4] -64.8% | [5] 16% | [6] -18.7%

Cc1ccc(-n2c(=O)nc([O-])[n+]3ccccc23)cc1
inactive: [1] -2.85% | [2] -6.85% | [3] -7.95% | [4] -24.8% | [5] -3.75% | [6] 6.65%

CC(C)C(=O)OCc1ccccc1
inactive: [1] 0.95% | [2] -5.7% | [3] -6.75% | [4] -3.9% | [5] -10.8% | [6] -24.9%

Cc1ncc(CSC(=N)N)n1Cc1ccccc1
inactive: [1] -33.6% | [2] -11.4% | [3] -6.55% | [4] -17.6% | [5] -11.1% | [6] -23.9%

CC(C)c1ccc(/C(O)=C/C(=O)C(=O)/C=C(/O)c2ccc(C(C)C)cc2)cc1
inactive: [1] 31.4% | [2] 2.25% | [3] 1.25% | [4] 9.6% | [5] 2.5% | [6] 10.7%

CC1(C)C2CC3C(=CCC4C(=O)C5CC=C6C(CC7CC6C7(C)C)C5C(=O)C43)C1C2 (stereo not given)
inactive: [1] 23.6% | [2] -6.1% | [3] 14% | [4] -20% | [5] -5.2% | [6] -1.65%

CC(=O)OCC1OC(n2c(=O)n(-c3ccccc3)c(=O)c3ccccc32)C(OC(C)=O)C(OC(C)=O)C1OC(C)=O (stereo not given)
inactive: [1] -12.8% | [2] 11.3% | [3] -7.9% | [4] 19.1% | [5] -6.85% | [6] 4.65%

CCCCCCCCCC[CH2][Sn]([CH2]CCCCCCCCCC)([CH2]CCCCCCCCCC)[CH2]CCCCCCCCCC
inactive: [1] 5.8% | [2] 7.8% | [3] -3.4% | [4] -16.3% | [5] -1.25% | [6] 23.7%

COC(=O)C(=O)c1c(C(=O)OC)nc2nnc(N)n2c1-c1ccc(Cl)c(Cl)c1
inactive: [1] 1.7% | [2] -2.8% | [3] -4.9% | [4] -29.9% | [5] 16.1% | [6] -7.55%

CCN(CC)C(=O)/C(C)=C(\C)c1ccccc1
inactive: [1] -12.7% | [2] 11.8% | [3] -11.6% | [4] 8.3% | [5] 2.9% | [6] -1.45%

OC1COC(c2ccccc2)OC1C(O)C1OC(c2ccccc2)OCC1O (stereo not given)
inactive: [1] 5.3% | [2] -3.8% | [3] 12.2% | [4] -38.9% | [5] -8.2% | [6] 10.7%

CCCCCCCCc1cc(CN2CCOCC2)c(O)c(CN2CCOCC2)c1
inactive: [1] 25.1% | [2] 14.6% | [3] 22.2% | [4] 24.4% | [5] 12.8% | [6] 21.6%

CSc1nc(C)cc(Nc2ccc(O)c(CN3CCOCC3)c2)n1
inactive: [1] 6.1% | [2] -3.25% | [3] -22% | [4] -33.1% | [5] -52% | [6] 9.4%

CCCCCCOCC(=O)OC
inactive: [1] 10.2% | [2] -9.6% | [3] -1.55% | [4] 8.35% | [5] 9.2% | [6] -2.85%

C1CSCCSCCSCCS1
inactive: [1] -1.15% | [2] -2.55% | [3] -0.85% | [4] -12.4% | [5] -0.4% | [6] -11.9%

CC1CSC(C)(C)C(=O)N1 (stereo not given)
inactive: [1] 16.2% | [2] 14.8% | [3] 2.35% | [4] -26.8% | [5] 13.8% | [6] 19.9%

CCOC(=O)c1nc(-c2ccccc2)c(-c2ccccc2)c(-c2ccccc2)c1C
inactive: [1] -24.6% | [2] -2.55% | [3] 10.2% | [4] -36.9% | [5] -0.6% | [6] -4.85%

CCCNC(=S)/N=C/c1c(O)cc(C)oc1=O
inactive: [1] -51.6% | [2] -65.6% | [3] -24.2% | [4] -0.3% | [5] -18.5% | [6] -42.2%

O=C(O)/C=C\c1cc2c(cc1[N+](=O)[O-])OCO2
inactive: [1] 0.4% | [2] -5.3% | [3] -4.2% | [4] -12.2% | [5] 14.6% | [6] -2.5%

CC1(C)[C@H]2Cc3c(ccc4c3C(=O)OC4=O)[C@@H]1C2
inactive: [1] 6.75% | [2] -3.9% | [3] 0.35% | [4] -30.6% | [5] -17.4% | [6] 2.45%

O=C1CSC(c2ccccc2C(F)(F)F)N1c1nncs1 (stereo not given)
inactive: [1] 18.4% | [2] 1% | [3] 11.6% | [4] -46% | [5] -39.2% | [6] 9.8%

CCOC(=O)N1C2CC=CCC1C1(c3ccccc3)OC2(c2ccccc2)c2ccccc21
inactive: [1] -16.7% | [2] -3.95% | [3] -4.6% | [4] 5.05% | [5] -1.05% | [6] -24.1%

CCCOC(=O)c1ccnc(C(=O)OCCC)c1
inactive: [1] 4.85% | [2] 4.85% | [3] -1.2% | [4] -16.2% | [5] -9.9% | [6] -13.6%

CN(C)CCn1cnc2sc3ccccc3c21
inactive: [1] -8.35% | [2] -15.5% | [3] -23.8% | [4] 24% | [5] -6.35% | [6] -23.8%

OCC1(c2ccccc2)CCNCC1
inactive: [1] -8.7% | [2] -4.9% | [3] -2.1% | [4] -0.7% | [5] -9.7% | [6] 26.6%

NC(=O)CCC(NS(=O)(=O)c1ccc(NC(=O)c2ccccc2)cc1)C(=O)O (stereo not given)
inactive: [1] 4% | [2] -4.1% | [3] -22.9% | [4] 19.6% | [5] -5.7% | [6] -1.95%

C[C@]12CCC(=O)O[C@@H]1CC[C@@H]1[C@@H]2CC[C@]2(C)[C@@H](O)CC[C@@H]12
inactive: [1] 20.9% | [2] 14% | [3] 42.3% | [4] 32.5% | [5] 27.2% | [6] 23.1%

Cc1ncc([N+](=O)[O-])n1CCNCCCn1ccnc1[N+](=O)[O-]
inactive: [1] -9.9% | [2] -7.25% | [3] -17.4% | [4] -9.3% | [5] -9.7% | [6] -44%

CCCCN=C(N)N=C(N)N
inactive: [1] 6.7% | [2] 2.75% | [3] 0.75% | [4] -7.45% | [5] -5.15% | [6] 4.05%

Cc1ccc2ncccc2c1
inactive: [1] -2.75% | [2] -18.1% | [3] 1.8% | [4] -12.4% | [5] 3.9% | [6] -6.45%

CCO/N=C(/CNC(=O)Oc1ccccc1)c1ccccc1
inactive: [1] 3.15% | [2] 0.75% | [3] -4.05% | [4] 28% | [5] 37.4% | [6] 9.45%

COc1cccc(CN2C(=O)NC(C)(C)C2O)c1 (stereo not given)
inactive: [1] -12.2% | [2] 28.4% | [3] 10.3% | [4] -5.75% | [5] 11.6% | [6] 10.2%

CO/N=C(\C(=O)OC(=NC1CCCCC1)NC1CCCCC1)c1csc(NC(c2ccccc2)(c2ccccc2)c2ccccc2)n1
inactive: [1] -5.15% | [2] -7.85% | [3] -5.4% | [4] -7.8% | [5] -0.3% | [6] -6.5%

O=C1OC(C(Cl)(Cl)Cl)Nc2ccccc21 (stereo not given)
inactive: [1] 13.8% | [2] -19.8% | [3] 9.35% | [4] 15.6% | [5] 19.4% | [6] 12.9%

— PubChem BioAssay (NCI)
